Cycloheximide cs: counter-screen hit for Shiga toxin inhibitors, cycloheximide. max response, %. hit rate 12% among 300,000. cell reporter, cycloheximide protein synthesis inhibition counterscreen; in the data active means max response mostly above about 13%, no sharp cut-off; inactive means mostly below about 14%; further: read at 38.3 µM for the half of the compounds with a filed dose
Shiga inhibitor: Shiga toxin inhibition; AID 2315; inhibition, % at 38.7 µM; Vero cells, Shiga toxin protein synthesis inhibition reporter; hit rate 9.2% among 290,000; in the data active means inhibition mostly above about 28%, no sharp cut-off; inactive means mostly below about 43%
Sm TGR block: S. mansoni TGR enzyme inhibition; Q962Y6; purified TGR, DTNB reduction, TNB absorbance 405 nm; Potency, µM (doses to about 114 µM), usual class: inhibitors; hit rate 3% among 360,000; AID 485364; active means well fitted inhibition curve with a large enough effect; inconclusive means small, poorly fitted or top-dose-only effect; inactive means no such curve, though single readings can be large or run the other way; further: nearly all actives have a fitted effect of over 60% in size
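TGR 20 nM + NADPH 100 uM (dispensed conc.), cpd preinc 15 min RT; start with NADPH (500 uM addition) then DTNB (15 mM addition). Kinetic TNB absorbance, 405 nm filter. Four-parameter Hill fit across titration.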
FMDV inh: antivirals against foot and mouth disease virus. FMDV antiviral cell-based qHTS. Potency, µM (highest dose often 57.9 µM), hits mostly inhibitors. hit rate 1.2% among 410,000. AID 1159524; calls by dose curve; tested in HEK293T cells; further: read-out not given here; nearly all actives have a fitted effect of over 45% in size
Numbers stand for hits; i = inactive; ? = inconclusive; nt = no result given; + = active, no number. Shown are actives, neighbours in structure and some others; about 12% of the full set was active somewhere.

SMILES	Cycloheximide cs	Shiga inhibitor	Sm TGR block	FMDV inh
CCOC(=O)c1cc2sccc2n1CC(=O)OC	i	i	i	i
Cc1ccccc1Cn1c(SCc2ccc(C(=O)NC(C)c3ccccc3)cc2)nc2ccncc21 (stereo not given)	nt	nt	i	i
CN(c1ccccc1)c1nc(N)c([N+](=O)[O-])c(Nc2ccccc2F)n1	19	i	i	i
CC(Oc1ccccc1)C(=O)Nc1ccccc1C(=O)OCc1cc(=O)n2nc(C(C)C)sc2n1 (stereo not given)	nt	nt	i	i
CCOC(=O)c1csc(NC(=O)C2=COCCO2)n1	40.5	63.3	i	i
COc1nc(Nc2ccc(C(C)C)cc2)nc(OC)n1	41	48	i	i
C/C(=N\Nc1cc(C)nc(-c2ccccc2O)n1)c1ccccc1O	i	i	i	i
CN(C)/C=C(\C#N)C(=O)N/N=C/c1ccc(Cl)cc1	i	i	i	i
Cc1ccc(-c2nc3ccccc3nc2NN)cc1	40.6	52.8	i	i
O=C(Nc1ccn(-c2ccccc2)n1)c1ccccc1Br	37.6	50.5	i	i
CN(Cc1ccco1)c1ccnc(-c2ccccc2C(F)(F)F)n1	nt	nt	nt	i
Cc1ccc(-n2c3c(cc(C(=O)NC4CCSC4=O)c2=O)C(=O)CCC3)cc1 (stereo not given)	i	i	79.4µM	i
O=C(NCC(c1cccs1)S(=O)(=O)c1ccccc1)c1ccc(C(F)(F)F)cc1 (stereo not given)	nt	nt	i	?
OCCN1CCN(C(=S)NCCc2ccccc2)CC1	18	71	i	i
O=S(=O)(c1ccc(-c2csc(Nc3ccc(Br)cc3)n2)cc1)N1CCCC1	i	i	i	?
Cc1cc(N2CCOCC2)nc2cc(O)ccc12	37	54	i	i
O=C(O)c1cc(N/N=C2/CC(c3ccccc3)Oc3ccccc32)ccc1Cl (stereo not given)	40	54	?	i
COCC(=O)N1CCC[C@@]2(CCN(C(c3ccccc3)c3ccccc3)C2)C1	nt	nt	nt	i
Cc1ccc(Cn2ccc(NC(=O)c3nn(C)cc3Cl)n2)cc1	38	92	i	i
CCCCc1c(-c2ccccc2OC)ncn1CCc1ccc(OC)cc1	nt	nt	nt	22µM
Cc1nc(-c2ccc(F)cc2)sc1CCNC(=O)c1ccccc1C(F)(F)F	nt	nt	i	i
Cc1nnc(N2CCN(c3cccc(Cl)c3)CC2)c2c1nnn2Cc1ccc(F)cc1	nt	nt	i	?
CCOC(=O)c1cccc(NC(=O)c2cnc3ccccc3n2)c1	35	i	i	i
CN(C)c1ccc(/C=N/NC(=O)CCCCCNC(=O)c2ccccc2)cc1	55.5	59.9	i	i
O=C(NCc1ccco1)c1cccc(-c2nnc(-c3ccccc3)o2)c1	22	49	i	i
SMILES	Cycloheximide cs	Shiga inhibitor	Sm TGR block	FMDV inh
O=c1oc2ccccc2cc1-c1nnc(NCc2ccco2)s1	32	70	i	i
COc1ccc(OC)c(/C=N/N(C)c2ccccc2)c1	36.2	i	i	i
Cc1occc1-c1nnc(SCC(=O)Nc2ccc3c(c2)OCO3)n1CC1CCCO1 (stereo not given)	i	i	i	i
CC(=O)c1c(C)[nH]c(C(=O)Nc2cccc(S(=O)(=O)N(C)c3ccccc3)c2)c1C	i	i	i	i
O=C(c1cccc(Cl)c1)N1CCCC(C(=O)N2CCN(c3ccccc3)CC2)C1 (stereo not given)	24	50	i	i
c1ccc(Nc2c(-c3c[nH]c4ccccc34)nc3ccccn23)cc1	nt	nt	i	i
C(=N\Nc1nc2ccccc2[nH]1)/c1ccccn1	i	i	i	10µM
Cc1ccc(-c2csnn2)cc1	i	i	i	i
Nc1c2c3c(sc2nc(=O)n1N)CCCC3	i	i	i	i
O=C(O)C1=C[C@@H](c2ccc(Br)cc2)C[C@@H](OCc2ccc(CO)cc2)O1	i	i	39.8µM	i
O=C(O)c1cccc([N+](=O)[O-])c1C(=O)Nc1cccc2ccccc12	20	nt	i	i
O=C(CSc1nnc(-c2ccco2)n1Cc1ccccc1)OC1CCCCC1	24	84	i	i
COc1cccc(N=Nc2c(C)[nH]n(-c3ccccc3)c2=O)c1	i	nt	i	i
CCOc1ccc(-c2nnc(SCC(=O)Nc3cc(C)ccc3OC)o2)cc1	nt	nt	11µM	i
Cc1csc(SC(C)C(=O)Nc2ccc3c(c2)OCCO3)n1 (stereo not given)	29.4	i	i	i
O=C(NNC(=O)C1C2C=CC(C2)C1C(=O)O)c1ccccc1O (stereo not given)	17	50	i	i
Cc1ccc(Cl)cc1-n1c(=O)cc(N2CCN(c3ccccc3)CC2)[nH]c1=O	nt	nt	i	i
CCOC(=O)Cn1nnc(-c2ccccc2)n1	i	i	i	i
C=C1c2cccc(C(F)(F)F)c2O[C@H](C(=O)OCC)C1OC (mixture of isomers)	i	i	nt	nt
Cc1cc(Nc2cccc(Cl)c2)nc2ccc(NC(=O)COc3ccc(Cl)cc3)cc12	nt	nt	i	i
C=CCNc1oc(-c2ccc(OCC)cc2)nc1C#N	15	63	i	i
COc1ccc(Cc2nn3c(-c4ccccc4OC)nnc3s2)cc1	i	i	i	i
COc1ccc(OCC(=O)Nc2ccc(NC(=O)c3ccco3)cc2)cc1	24.3	78.1	i	i
Cn1nnnc1Sc1ncnc2scc(-c3ccc(Br)cc3)c12	nt	nt	nt	17.8µM
CCOC(=O)c1ccc(CSc2nnc(-c3ccncc3)n2N)cc1	41	i	i	i
SMILES	Cycloheximide cs	Shiga inhibitor	Sm TGR block	FMDV inh
COCCNC(=O)c1cccc(OC2CCN(Cc3ccc(C(C)C)cc3)CC2)c1	i	nt	i	i
CCc1ccc(C(=O)CN2CCSC2=N)cc1	83	71	i	i
CCCCn1cc(S(=O)(=O)c2ccccc2)c(=O)c2cc(F)c(N3CCN(CCC)CC3)cc21	nt	nt	i	i
O=C(CSc1nc2ccccc2n1Cc1cccc(C(F)(F)F)c1)NCc1ccccc1	nt	nt	i	i
N#Cc1cnn(-c2ccccc2)c1N	i	i	i	nt
O=S(=O)(Nc1c(Br)cc(Br)c2cccnc12)C1CC1	i	i	nt	nt
O=C(NCc1ccco1)c1ccccc1	i	i	i	i
Cc1cccc(Cc2cnc(NC(=O)c3ccc(C)o3)s2)c1	34.7	71.0	i	i
O=C(CCc1ccccc1)N1CCN(c2ccc(F)cc2)CC1	i	i	nt	i
COC(=O)CCC(=O)c1oc2ccc(Br)cc2c1N	41	+	i	i
COc1cc(Cl)ccc1OCc1cc(C(=O)NCc2cc(C(C)C)no2)no1	67	53	i	i
COc1ccccc1C(=O)NCCn1cc(SCC(=O)Nc2ccccc2F)c2ccccc21	nt	nt	i	i
O=C(CCn1c(=O)c2sccc2n(CC(=O)Nc2ccccc2)c1=O)NCc1ccccc1Cl	nt	nt	i	i
COc1ccccc1N(C)S(=O)(=O)c1ccc(C(=O)N(C)Cc2ccc(OC(F)F)cc2)cc1	nt	nt	i	35.5µM
CCOC(=O)C1CCC(CN(Cc2ccc(OC)cc2)S(=O)(=O)c2ccc(F)c(C(=O)Nc3ccc(C)c(C)c3)c2)CC1 (stereo not given)	nt	nt	i	i
O=C(c1ccco1)N(c1ccccn1)c1ccccn1	i	i	i	i
CCOC(=O)c1noc2ncnc(N(CCC(=O)OC)c3ccccc3)c12	nt	nt	i	i
CC(C)CC1C(C#N)=C(N)Oc2n[nH]c(-c3cccs3)c21 (stereo not given)	i	i	i	i
Cc1ccc(NC(=O)c2ccc(CSc3nnc(-c4ccncc4)n3C)cc2)cc1	i	i	i	i
